The record followed here is ChEMBL document CHEMBL3988442, “University of Dundee, Small-Polar-MMV Screening Library” (2021).

For some of these results: Measured potencies and affinities stand elsewhere.

Holding throughout (design): scale not given: direction of the effect not stated beside the values
The target in experiment [1] is Protein translocase subunit SecA (Escherichia coli (strain K12)) (UniProt P10408). Description: Assay to Identify E. coli SecA ATPase Inhibitors. It counts as functional. The note with it: 30 µM.
In experiment [2] the target is T1, Ubiquitin-activating enzyme e1, putative (Leishmania donovani (strain BPK282A1)) (UniProt E9BSI1).
T1 sequence (whole entry): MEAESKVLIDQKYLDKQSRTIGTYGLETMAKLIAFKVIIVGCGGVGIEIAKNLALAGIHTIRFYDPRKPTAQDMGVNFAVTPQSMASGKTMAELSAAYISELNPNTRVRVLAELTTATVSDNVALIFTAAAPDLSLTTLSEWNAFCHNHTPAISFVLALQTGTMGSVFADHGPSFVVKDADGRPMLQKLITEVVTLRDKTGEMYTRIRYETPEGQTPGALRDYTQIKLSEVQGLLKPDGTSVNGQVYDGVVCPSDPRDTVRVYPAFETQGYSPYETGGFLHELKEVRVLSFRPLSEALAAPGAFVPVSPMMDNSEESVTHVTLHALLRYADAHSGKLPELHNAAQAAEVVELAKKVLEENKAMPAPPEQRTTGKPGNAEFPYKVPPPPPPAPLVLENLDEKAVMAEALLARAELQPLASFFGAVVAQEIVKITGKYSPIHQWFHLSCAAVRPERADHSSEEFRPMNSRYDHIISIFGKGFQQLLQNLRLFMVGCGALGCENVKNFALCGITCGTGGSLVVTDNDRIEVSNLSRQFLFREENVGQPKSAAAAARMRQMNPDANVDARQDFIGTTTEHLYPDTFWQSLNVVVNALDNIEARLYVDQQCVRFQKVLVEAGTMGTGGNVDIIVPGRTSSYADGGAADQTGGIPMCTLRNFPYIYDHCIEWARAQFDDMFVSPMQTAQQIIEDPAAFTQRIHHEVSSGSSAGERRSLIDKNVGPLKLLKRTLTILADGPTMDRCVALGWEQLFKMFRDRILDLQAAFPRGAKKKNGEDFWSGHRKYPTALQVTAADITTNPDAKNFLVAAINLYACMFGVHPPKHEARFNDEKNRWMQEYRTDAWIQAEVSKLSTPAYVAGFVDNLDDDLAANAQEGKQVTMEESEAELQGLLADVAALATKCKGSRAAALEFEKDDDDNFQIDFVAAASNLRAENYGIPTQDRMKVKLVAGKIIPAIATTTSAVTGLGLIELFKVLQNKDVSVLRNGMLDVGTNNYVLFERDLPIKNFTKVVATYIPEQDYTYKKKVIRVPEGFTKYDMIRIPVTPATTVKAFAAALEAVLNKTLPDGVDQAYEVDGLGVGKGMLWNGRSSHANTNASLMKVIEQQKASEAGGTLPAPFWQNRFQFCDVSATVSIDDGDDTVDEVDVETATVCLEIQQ
Put plainly: Leishmania donovani Ubiquitin Activating Enzyme (LdE1). It counts as functional. The settings on record: 30 µM.

Experiment [3] concerns the target AMP-activated protein kinase, AMPK (Homo sapiens) (UniProt P54646+O43741+P54619+Q9UGJ0+Q9Y478+Q13131+Q9UGI9). Put plainly: AMP-dependent Kinase enzyme assay. An in vitro enzyme assay that detects ADP turnover that is directly proportional to AMPK activity. This uses naive AMPK that is activated during the assay with MK-8722. It counts as functional. The note with it: 30 µM.

In experiment [4] the target is Sialic acid-binding Ig-like lectin 9 (Homo sapiens) (UniProt Q9Y336). Put plainly: Hs-Siglec9 ALPHAscreen SOP 20170721. The note with it: 10 µM.
For experiment [5], the system named is Trypanosoma cruzi. Put plainly: Trypanosoma cruzi phosphomannomutase and mannose-1-phosphate guanylyltransferase assay. The settings on record: 10 µM. It counts as functional.
The target in experiment [6] is T2, Arginase-2, mitochondrial (Homo sapiens) (UniProt P78540).
T2 sequence (whole entry): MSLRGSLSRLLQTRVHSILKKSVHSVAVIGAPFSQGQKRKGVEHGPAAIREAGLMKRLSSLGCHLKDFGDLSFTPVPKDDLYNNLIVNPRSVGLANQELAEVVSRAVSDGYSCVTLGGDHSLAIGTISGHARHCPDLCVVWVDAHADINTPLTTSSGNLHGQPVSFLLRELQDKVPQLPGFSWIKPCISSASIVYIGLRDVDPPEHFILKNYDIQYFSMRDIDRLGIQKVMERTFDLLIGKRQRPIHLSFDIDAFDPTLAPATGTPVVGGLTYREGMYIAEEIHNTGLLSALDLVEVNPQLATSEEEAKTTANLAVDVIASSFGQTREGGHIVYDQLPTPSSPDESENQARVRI
Put plainly: in vitro enzyme assay to detect the production of urea directly proportional to the activity of Arginase II. Note: in the data most compounds retested in dose-response had high values. It counts as functional. The settings on record: 33.3 µM.

The target of experiment [7] is T3, Proteasome subunit beta (Trypanosoma cruzi) (UniProt O96673).
T3 sequence (whole entry): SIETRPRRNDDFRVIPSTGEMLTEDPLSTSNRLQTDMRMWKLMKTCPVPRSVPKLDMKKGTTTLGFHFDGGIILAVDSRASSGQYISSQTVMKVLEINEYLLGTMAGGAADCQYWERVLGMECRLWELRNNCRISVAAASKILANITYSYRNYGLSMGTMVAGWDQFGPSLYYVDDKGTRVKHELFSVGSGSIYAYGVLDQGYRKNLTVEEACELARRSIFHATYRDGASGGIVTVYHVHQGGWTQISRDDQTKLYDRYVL
Put plainly: Trypanosoma cruzi proteasome chymotrypsin-like activity (TcProtChymo) assay. Note: in the data most compounds retested in dose-response had high values. It counts as functional. The note with it: 9.37 µM.

The species entered for experiment [8] is Homo sapiens. Put plainly: To identify inhibition of the IFN signalling (Jak-Stat) pathway via expression of an eGFP reporter gene under the control of an IFN-stimulated response element (ISRE) containing MxA promoter. It counts as functional. The settings on record: 30 µM. (Reporter assays use an easily measured gene product as a stand-in for the process of interest.)

For experiment [9], the target named is T4, Tyrosyl-tRNA synthetase, putative (Trypanosoma cruzi (strain CL Brener)) (UniProt Q4DSP6).
T4 sequence (whole entry): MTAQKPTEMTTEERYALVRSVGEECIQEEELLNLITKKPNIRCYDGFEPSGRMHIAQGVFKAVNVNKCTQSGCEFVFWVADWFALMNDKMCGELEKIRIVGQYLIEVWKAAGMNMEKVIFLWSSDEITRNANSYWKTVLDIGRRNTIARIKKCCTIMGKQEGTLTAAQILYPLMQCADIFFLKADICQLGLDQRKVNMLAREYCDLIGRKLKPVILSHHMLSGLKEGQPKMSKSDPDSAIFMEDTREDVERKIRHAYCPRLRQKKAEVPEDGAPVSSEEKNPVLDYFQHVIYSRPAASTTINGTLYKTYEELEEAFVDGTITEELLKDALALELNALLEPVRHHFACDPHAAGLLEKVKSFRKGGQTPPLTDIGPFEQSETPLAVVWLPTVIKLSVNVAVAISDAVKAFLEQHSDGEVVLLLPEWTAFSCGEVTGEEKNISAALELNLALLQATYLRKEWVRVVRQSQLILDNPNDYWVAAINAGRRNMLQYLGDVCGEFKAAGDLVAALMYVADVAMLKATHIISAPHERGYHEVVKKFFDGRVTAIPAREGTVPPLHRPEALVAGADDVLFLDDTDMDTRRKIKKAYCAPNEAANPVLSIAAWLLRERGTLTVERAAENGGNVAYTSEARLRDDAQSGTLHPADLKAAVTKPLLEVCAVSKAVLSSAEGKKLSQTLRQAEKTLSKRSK
Put plainly: Trypanosoma cruzi tyrosyl tRNA synthetase (TcYRS) _High Tyrosine SOP. Note: in the data most compounds retested in dose-response had high values. It counts as functional. The note with it: 30 µM.

In experiment [10] the target is T4, Tyrosyl-tRNA synthetase, putative (Trypanosoma cruzi (strain CL Brener)). Description: Trypanosoma cruzi tyrosyl tRNA synthetase (TcYRS) SOP. It counts as functional. The note with it: 30 µM.
The target of experiment [11] is Chromo domain-containing protein 1 (Saccharomyces cerevisiae (strain ATCC 204508 / S288c) (Baker's yeast)) (UniProt P32657). Put plainly: ScCHD-1 Enzyme Inhibition Assay. Note: in the data most compounds retested in dose-response had high values. It counts as functional. The note with it: 30 µM.
Sequence of Chromo domain-containing protein 1 (Saccharomyces cerevisiae (strain ATCC 204508 / S288c) (Baker's yeast)) (P32657 whole entry, the tested form may be a part): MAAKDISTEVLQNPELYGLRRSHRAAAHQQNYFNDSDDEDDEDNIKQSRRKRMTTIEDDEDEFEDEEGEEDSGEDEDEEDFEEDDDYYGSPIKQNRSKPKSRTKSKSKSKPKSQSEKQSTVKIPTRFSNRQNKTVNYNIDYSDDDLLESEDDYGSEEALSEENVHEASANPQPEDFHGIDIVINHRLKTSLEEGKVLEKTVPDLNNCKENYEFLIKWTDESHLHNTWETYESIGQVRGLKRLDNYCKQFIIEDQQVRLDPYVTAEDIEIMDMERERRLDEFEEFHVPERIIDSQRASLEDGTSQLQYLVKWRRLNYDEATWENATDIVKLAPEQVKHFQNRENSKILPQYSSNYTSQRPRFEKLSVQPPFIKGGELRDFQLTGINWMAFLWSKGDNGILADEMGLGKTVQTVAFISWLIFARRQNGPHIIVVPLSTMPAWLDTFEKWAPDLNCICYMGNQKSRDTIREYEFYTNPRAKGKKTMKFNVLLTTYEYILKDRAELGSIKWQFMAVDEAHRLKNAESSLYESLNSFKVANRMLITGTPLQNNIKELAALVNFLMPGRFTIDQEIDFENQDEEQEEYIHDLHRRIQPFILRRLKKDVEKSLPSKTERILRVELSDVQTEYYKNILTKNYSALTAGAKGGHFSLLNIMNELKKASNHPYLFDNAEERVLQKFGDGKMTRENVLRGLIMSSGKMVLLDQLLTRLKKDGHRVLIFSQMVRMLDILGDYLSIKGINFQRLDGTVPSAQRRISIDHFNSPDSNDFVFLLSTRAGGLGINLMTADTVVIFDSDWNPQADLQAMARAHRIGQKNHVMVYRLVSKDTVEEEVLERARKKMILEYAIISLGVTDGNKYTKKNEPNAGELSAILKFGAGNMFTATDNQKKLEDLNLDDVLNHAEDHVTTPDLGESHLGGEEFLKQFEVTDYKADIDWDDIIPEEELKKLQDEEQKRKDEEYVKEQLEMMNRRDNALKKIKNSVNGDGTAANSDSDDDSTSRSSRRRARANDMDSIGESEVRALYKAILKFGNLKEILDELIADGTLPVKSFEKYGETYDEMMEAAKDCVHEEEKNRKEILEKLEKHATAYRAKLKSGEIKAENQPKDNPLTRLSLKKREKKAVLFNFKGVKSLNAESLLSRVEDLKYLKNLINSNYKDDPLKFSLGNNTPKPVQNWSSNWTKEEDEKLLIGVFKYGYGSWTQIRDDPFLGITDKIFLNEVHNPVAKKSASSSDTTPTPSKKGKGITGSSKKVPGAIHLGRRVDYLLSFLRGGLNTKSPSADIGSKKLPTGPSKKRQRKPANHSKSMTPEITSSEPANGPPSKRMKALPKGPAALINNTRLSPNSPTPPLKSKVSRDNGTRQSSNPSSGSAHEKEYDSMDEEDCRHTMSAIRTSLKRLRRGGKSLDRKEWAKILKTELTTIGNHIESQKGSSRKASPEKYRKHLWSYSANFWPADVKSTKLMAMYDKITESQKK

Sequence of Protein translocase subunit SecA (Escherichia coli (strain K12)) (P10408 whole entry): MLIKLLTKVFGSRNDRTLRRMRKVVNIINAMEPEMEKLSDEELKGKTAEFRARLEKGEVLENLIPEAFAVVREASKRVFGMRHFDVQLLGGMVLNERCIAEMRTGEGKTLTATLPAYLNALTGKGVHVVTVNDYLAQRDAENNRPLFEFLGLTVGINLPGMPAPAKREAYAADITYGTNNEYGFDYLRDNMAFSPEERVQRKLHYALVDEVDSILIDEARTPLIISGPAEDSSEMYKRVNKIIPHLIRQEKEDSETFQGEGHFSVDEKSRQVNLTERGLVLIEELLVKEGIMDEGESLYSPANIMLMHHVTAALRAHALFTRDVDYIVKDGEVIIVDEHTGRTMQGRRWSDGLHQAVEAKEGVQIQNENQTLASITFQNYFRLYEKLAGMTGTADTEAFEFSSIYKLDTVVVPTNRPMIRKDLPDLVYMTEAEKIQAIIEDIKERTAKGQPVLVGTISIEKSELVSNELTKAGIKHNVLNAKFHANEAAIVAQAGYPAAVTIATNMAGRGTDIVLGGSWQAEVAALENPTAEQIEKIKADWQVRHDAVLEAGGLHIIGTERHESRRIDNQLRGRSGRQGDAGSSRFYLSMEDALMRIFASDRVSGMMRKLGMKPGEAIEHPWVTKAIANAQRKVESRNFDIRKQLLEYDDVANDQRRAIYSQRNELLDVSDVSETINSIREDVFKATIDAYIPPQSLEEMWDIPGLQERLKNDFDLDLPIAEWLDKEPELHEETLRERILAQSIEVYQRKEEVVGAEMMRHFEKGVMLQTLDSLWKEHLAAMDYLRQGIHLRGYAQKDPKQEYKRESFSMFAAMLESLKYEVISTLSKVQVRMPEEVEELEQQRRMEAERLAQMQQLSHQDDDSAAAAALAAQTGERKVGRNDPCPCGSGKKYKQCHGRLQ
Sequence of Sialic acid-binding Ig-like lectin 9 (Homo sapiens) (Q9Y336 whole entry): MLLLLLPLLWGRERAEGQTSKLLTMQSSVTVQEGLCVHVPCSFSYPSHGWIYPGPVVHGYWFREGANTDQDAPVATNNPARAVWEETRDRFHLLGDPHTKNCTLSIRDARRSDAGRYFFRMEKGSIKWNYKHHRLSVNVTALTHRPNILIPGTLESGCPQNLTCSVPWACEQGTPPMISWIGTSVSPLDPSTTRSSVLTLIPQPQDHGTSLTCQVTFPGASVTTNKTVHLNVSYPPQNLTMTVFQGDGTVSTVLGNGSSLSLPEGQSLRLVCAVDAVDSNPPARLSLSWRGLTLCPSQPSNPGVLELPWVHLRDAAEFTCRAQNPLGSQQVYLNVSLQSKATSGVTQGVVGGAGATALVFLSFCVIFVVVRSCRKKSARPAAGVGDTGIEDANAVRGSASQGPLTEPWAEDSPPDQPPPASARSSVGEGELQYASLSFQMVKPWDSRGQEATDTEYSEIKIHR

For the compound `NC(=O)c1cccc(CC2CCN(C(=O)CO)C2)c1` (stereo unspecified), the Percent Effect in [1] was -1.68%; in experiment [2], 19.2%; in experiment [3], 10.3%; in experiment [4], 10.6%; in experiment [5] it was 3.33%; in [6], -0.909%. In addition, the Percent Effect in experiment [7] is 15.4%; in experiment [8], 2.47%; in [9], 4.3%; in experiment [10] it was 17.5%; in experiment [11], -3.86%.
In the case of `CNc1cc(C)nc(C2CN(Cc3ccc(C)nc3)CCO2)c1` (stereo unspecified), the Percent Effect in [1] was -2.49%; in experiment [2], 4.05%; in [3], 9.63%; in [4], -3.85%; in [5], -1.19%; in experiment [6], -0.696%. The Percent Effect in experiment [7] was 4.84%; in [8] it was 0.717%; in [9], 3.23%; in experiment [10] it was 3.9%; in experiment [11] it was -10.8%.
Take `Cc1nc(C)n(CC2CCCN(CCOc3cccc(C#N)c3)C2)n1` (stereo unspecified): the Percent Effect in experiment [1] is 1.74%; in [2], 21.6%; in [3], 7.7%; in [4], 4.91%; in [5], -8.4%; in experiment [6], 24.9%. Moreover, the Percent Effect in [7] was 11.2%; in [8], 17.4%; in experiment [9], 0.493%; in experiment [10], -1.24%; in [11] it was -4.16%.
Take `O=C(NCc1ccco1)[C@H]1C[C@H]2OCC[C@H]2N(C(=O)c2ccco2)C1`: the Percent Effect in experiment [1] was -4.08%; in experiment [2], -2.67%; in experiment [3], 12.4%; in experiment [4], 1.43%; in experiment [5], -3.09%; in [6] it was -50.4%. For the same compound, the Percent Effect is 12% in experiment [7]; -6.88% in [8]; -3.12% in experiment [9]; -5% in [10]; 63.9% in [11].
For the compound `Cc1nc(C)c(C(=O)N2CCC(Nc3cccnc3)CC2)s1`, the Percent Effect in experiment [1] was 0.905%; in experiment [2] it was -2.74%; in experiment [3] it was -10.4%; in experiment [4], 50.9%; in experiment [5], -3.37%; in experiment [6] it was 8.38%. Also, the Percent Effect in experiment [7] is 14.5%; in [8] it was -5.72%; in experiment [9] it was 2.08%; in experiment [10], 3.7%; in [11], -3.74%.
As for `CCOc1ccccc1OC1CCN(C(=O)c2nc(=O)[nH][nH]2)CC1`, the Percent Effect in [1] was -5.6%; in experiment [2], 18.4%; in experiment [3], -5.81%; in experiment [4], 1.22%; in experiment [5], 10.5%; in experiment [6], -3.06%. Moreover, the Percent Effect in experiment [7] was 13.9%; in experiment [8], 18.1%; in experiment [9], 6.37%; in [10], 19.5%; in experiment [11], -9.11%.
As for `COc1ccc(NC(=O)Cn2nc(C)ccc2=O)cc1OC`, the Percent Effect in [1] is -3.84%; in experiment [2] it was -1.33%; in [3], 2.94%; in experiment [4], 4.69%; in experiment [5], -0.786%; in experiment [6] it was -5.46%. Also, the Percent Effect in experiment [7] was 7.39%; in experiment [8] it was -3.33%; in experiment [9] it was 3.17%; in [10], 5.13%; in experiment [11], 0.459%.
With `O=C(c1ccoc1)N1CCC2(CC1)C(=O)Nc1ccccc12`, the Percent Effect in [1] is -2.34%; in experiment [2], 16.2%; in [3], -9.89%; in experiment [4], 3.61%; in [5] it was 2.44%; in experiment [6], 6.2%. In addition, the Percent Effect in experiment [7] was 5.06%; in [8], 37.9%; in experiment [9], 8.6%; in experiment [10], 18.5%; in experiment [11], -8.75%.
Turning to `N#CCCN(CCC#N)C(=O)CN1CCCC1Cc1cccc(F)c1` (stereo unspecified), the Percent Effect in experiment [1] is -3.46%; in experiment [2] it was 0%; in experiment [3], -6.01%; in experiment [4], -7.53%; in experiment [5], 3.32%; in experiment [6], 1.25%. For the same compound, the Percent Effect in experiment [7] was 24.6%; in experiment [8], -17.1%; in experiment [9] it was 7.92%; in experiment [10] it was 8.54%; in [11], 0.083%.
Regarding `CN(C)C1CCN(C(=O)NCc2ccccc2Cn2cncn2)CC1`, the Percent Effect in experiment [1] was -2.11%; in experiment [2] it was 10.8%; in experiment [3] it was -1.1%; in experiment [4], 10.9%; in experiment [5] it was 7.72%; in [6], 6.19%. Besides, the Percent Effect was 12.2% in experiment [7]; 18.3% in [8]; 7.94% in [9]; 17.1% in [10]; -1.22% in experiment [11].
Take `N#Cc1ccccc1OCCN1CCCC1Cn1cccn1` (stereo unspecified): the Percent Effect in experiment [1] was -0.713%; in [2], -5.41%; in [3], -5.48%; in experiment [4] it was 8.98%; in experiment [5] it was 5.75%; in experiment [6], -3.61%. The Percent Effect in experiment [7] is -5.22%; in experiment [8] it was -12.9%; in experiment [9] it was 2.46%; in experiment [10], 11.1%; in experiment [11], -5.36%.
